Experimental data published in PubChem BioAssay (Tox21).
Several values for one entry are separate records, joined by “and”; a condition that tells them apart may be missing. Equal values may be shown once. Records with an inconclusive call do not appear. Where a call stands in place of a potency, no number is given. More than one record can exist for a structure, and the calls need not agree. Activity calls are given as the source filed them. Unless noted, the call rests on the fitted dose curve; in most records, active means well fitted curve in the direction sought with a large enough effect in the repeat runs; inconclusive means weak or mixed curves; inactive means no such curve, though single readings can be large; an effect the other way counts as inactive or inconclusive.

Columns and labels:
[1] = target: Cytochrome P450 2D6 (Homo sapiens) (UniProt P10635); assay: Cytochrome P450 Family 2 Subfamily D Member 6 (CYP2D6) small molecule antagonists: luciferase reporter qHTS assay (AID 1671196); further: nearly all actives have a fitted effect of over 50% in size; further: potency means the concentration at half of the fitted maximal effect
Method in brief: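 Cell-free P450-Glo system: CYP2D6 with proluciferin substrate was pre-incubated with compound for 10 min, then reacted with NADPH regeneration for 1 h at room temperature. Luciferin product was detected after 20 min, and data were reported as relative luminescence units.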

[2] = target: Cytochrome P450 2C19 (Homo sapiens) (UniProt P33261); assay: Cytochrome P450 Family 2 Subfamily C Member 19 (CYP2C19) small molecule antagonists: luciferase reporter qHTS assay (AID 1671197); further: nearly all actives have a fitted effect of over 65% in size; further: potency means the concentration at half of the fitted maximal effect
Method in brief: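 Quantitative high-throughput screen of the Tox21 library using CYP2C19 with proluciferin substrate. Reaction: NADPH regeneration, 37C, 1 h, after 10 min compound preincubation at room temperature. Readout: luminescence.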

[3] = target: Cytochrome P450 2C9 (Homo sapiens) (UniProt P11712); assay: Cytochrome P450 Family 2 Subfamily C Member 9 (CYP2C9) small molecule antagonists: luciferase reporter qHTS assay (AID 1671198); further: nearly all actives have a fitted effect of over 50% in size; further: potency means the concentration at half of the fitted maximal effect
Method in brief: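 P450-Glo proluciferin substrate with CYP2C9 enzyme; 10 min RT preincubation, then NADPH regeneration 1 h at 37C; luciferin detection reagent 20 min RT, luminescence in relative luminescence units.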

[4] = target: Cytochrome P450 1A2 (Homo sapiens) (UniProt P05177); assay: Cytochrome P450 Family 1 Subfamily A Member 2 (CYP1A2) small molecule antagonists: luciferase reporter qHTS assay (AID 1671199); further: nearly all actives have a fitted effect of over 50% in size; further: potency means the concentration at half of the fitted maximal effect
Method in brief: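 P450-Glo CYP1A2 enzyme–proluciferin substrate mix with compound 10 min at room temperature, then NADPH regeneration 1 h at room temperature. Luciferin detection reagent added, luminescence read after 20 min; furafylline positive control.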

[5] = target: Voltage-gated inwardly rectifying potassium channel KCNH2 (Homo sapiens) (UniProt Q12809); assay: Human Ether-a-go-go-Related Gene (hERG) channel small molecule antagonists: fluorescence cell-based qHTS assay (AID 1671200); further: nearly all actives have a fitted effect of over 50% in size; further: potency means the concentration at half of the fitted maximal effect
Method in brief: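 Quantitative HTS in hERG-U2OS cells: thallium entry through the channel reports activity, read as continuous 480/540 nm fluorescence over 2 min after stimulus addition.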

[6] = target: Cytochrome P450 3A4 (Homo sapiens) (UniProt P08684); assay: Cytochrome P450 Family 3 Subfamily A Member 4 (CYP3A4) small molecule antagonists: luciferase reporter qHTS assay (AID 1671201); further: nearly all actives have a fitted effect of over 50% in size; further: potency means the concentration at half of the fitted maximal effect
Method in brief: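 Inhibition of CYP3A4 is measured as loss of light: the enzyme converts a proluciferin substrate to luciferin, detected luminescently. Reaction ran 1 h at room temperature with NADPH regeneration after a 10 min compound preincubation.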

[7] = target: Acetylcholinesterase (Homo sapiens) (UniProt P22303); assay: Acetylcholinesterase (AChE) small molecule antagonists: enzyme-based qHTS assay with human liver microsomes (AID 1347399; calls by dose curve; further: nearly all actives have a fitted effect of over 60% in size); details: Potency: qHTS inhibition
Method in brief: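 Recombinant human AChE (50 mU/mL in the enzyme mix) and human liver microsomes (0.25 mg/mL final) were preincubated with compound and NADPH (0.25 mg/mL final) for 30 min at 37 C. Acetylthiocholine/DTNB was then added; thiocholine was read colorimetrically after 10 min at room temperature.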

Sequence of Cytochrome P450 3A4 (Homo sapiens) (P08684 whole entry, looked up): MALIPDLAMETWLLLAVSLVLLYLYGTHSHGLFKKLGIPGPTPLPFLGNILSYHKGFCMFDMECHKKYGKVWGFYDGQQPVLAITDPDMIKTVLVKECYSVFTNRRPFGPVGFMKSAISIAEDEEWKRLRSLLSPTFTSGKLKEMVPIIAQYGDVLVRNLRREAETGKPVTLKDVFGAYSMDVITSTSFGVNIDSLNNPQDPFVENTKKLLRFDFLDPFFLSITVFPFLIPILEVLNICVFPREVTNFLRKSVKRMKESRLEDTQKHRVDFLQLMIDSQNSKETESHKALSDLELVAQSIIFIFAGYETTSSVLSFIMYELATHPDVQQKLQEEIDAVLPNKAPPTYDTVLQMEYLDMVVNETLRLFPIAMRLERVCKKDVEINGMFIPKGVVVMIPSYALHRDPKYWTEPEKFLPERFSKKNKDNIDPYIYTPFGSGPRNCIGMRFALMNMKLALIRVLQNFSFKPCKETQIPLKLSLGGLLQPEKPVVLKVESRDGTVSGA
Sequence of Cytochrome P450 1A2 (Homo sapiens) (P05177 whole entry, looked up): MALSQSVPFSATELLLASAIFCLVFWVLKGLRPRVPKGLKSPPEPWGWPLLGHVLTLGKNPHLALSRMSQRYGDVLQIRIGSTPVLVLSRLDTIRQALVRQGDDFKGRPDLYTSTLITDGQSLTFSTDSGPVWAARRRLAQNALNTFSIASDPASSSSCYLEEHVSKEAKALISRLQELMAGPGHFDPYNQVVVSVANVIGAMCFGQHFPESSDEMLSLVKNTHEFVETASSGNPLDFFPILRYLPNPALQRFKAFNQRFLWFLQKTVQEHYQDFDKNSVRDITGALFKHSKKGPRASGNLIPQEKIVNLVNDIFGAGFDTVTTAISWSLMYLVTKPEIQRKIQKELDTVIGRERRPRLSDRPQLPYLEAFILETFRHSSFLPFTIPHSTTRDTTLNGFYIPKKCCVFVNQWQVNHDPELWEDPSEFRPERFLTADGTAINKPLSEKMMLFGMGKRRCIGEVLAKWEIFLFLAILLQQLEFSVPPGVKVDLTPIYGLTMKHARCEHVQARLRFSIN
Sequence of Cytochrome P450 2C19 (Homo sapiens) (P33261 whole entry, looked up): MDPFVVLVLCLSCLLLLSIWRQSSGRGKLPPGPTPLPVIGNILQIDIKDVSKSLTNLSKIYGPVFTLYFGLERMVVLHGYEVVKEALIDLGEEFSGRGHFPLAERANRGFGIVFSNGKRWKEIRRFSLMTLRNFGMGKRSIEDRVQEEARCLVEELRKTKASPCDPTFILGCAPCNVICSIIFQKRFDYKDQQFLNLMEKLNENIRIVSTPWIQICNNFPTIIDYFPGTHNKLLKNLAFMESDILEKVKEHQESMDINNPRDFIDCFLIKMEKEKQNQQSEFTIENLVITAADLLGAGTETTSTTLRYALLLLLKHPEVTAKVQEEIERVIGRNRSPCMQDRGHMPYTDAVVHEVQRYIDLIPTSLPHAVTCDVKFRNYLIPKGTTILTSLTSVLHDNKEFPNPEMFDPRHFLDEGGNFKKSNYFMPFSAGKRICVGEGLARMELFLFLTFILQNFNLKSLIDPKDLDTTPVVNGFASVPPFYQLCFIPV
Sequence of Cytochrome P450 2D6 (Homo sapiens) (P10635 whole entry, looked up): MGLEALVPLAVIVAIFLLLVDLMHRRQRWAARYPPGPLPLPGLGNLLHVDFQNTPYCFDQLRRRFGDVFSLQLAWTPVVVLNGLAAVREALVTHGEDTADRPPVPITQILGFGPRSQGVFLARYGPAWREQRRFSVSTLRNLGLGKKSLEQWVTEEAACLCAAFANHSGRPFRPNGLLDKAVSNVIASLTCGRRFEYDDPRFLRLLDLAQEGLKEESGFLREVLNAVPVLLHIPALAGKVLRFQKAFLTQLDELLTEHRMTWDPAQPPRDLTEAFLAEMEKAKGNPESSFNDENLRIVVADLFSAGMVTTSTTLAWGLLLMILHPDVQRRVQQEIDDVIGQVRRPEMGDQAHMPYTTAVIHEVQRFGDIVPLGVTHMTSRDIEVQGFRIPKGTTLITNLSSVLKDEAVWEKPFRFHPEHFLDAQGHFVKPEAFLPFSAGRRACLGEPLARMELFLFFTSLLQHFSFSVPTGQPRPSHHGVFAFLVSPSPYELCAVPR
Sequence of Acetylcholinesterase (Homo sapiens) (P22303 whole entry, looked up): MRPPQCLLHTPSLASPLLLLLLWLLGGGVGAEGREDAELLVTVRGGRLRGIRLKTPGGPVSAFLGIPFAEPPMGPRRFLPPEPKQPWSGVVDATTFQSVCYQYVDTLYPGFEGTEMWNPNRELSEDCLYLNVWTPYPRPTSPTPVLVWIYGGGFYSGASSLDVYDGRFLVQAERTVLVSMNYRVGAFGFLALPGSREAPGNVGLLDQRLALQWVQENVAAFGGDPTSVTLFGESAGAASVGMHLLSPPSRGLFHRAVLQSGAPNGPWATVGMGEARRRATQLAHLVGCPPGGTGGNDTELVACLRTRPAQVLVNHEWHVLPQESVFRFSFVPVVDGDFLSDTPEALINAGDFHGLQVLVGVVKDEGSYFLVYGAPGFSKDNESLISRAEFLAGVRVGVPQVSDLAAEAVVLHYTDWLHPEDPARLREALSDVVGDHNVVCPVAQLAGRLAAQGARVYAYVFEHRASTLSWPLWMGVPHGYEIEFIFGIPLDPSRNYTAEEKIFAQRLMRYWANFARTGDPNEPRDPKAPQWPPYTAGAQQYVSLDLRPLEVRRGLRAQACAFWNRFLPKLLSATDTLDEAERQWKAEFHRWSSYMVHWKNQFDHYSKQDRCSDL
Sequence of Voltage-gated inwardly rectifying potassium channel KCNH2 (Homo sapiens) (Q12809 whole entry, looked up): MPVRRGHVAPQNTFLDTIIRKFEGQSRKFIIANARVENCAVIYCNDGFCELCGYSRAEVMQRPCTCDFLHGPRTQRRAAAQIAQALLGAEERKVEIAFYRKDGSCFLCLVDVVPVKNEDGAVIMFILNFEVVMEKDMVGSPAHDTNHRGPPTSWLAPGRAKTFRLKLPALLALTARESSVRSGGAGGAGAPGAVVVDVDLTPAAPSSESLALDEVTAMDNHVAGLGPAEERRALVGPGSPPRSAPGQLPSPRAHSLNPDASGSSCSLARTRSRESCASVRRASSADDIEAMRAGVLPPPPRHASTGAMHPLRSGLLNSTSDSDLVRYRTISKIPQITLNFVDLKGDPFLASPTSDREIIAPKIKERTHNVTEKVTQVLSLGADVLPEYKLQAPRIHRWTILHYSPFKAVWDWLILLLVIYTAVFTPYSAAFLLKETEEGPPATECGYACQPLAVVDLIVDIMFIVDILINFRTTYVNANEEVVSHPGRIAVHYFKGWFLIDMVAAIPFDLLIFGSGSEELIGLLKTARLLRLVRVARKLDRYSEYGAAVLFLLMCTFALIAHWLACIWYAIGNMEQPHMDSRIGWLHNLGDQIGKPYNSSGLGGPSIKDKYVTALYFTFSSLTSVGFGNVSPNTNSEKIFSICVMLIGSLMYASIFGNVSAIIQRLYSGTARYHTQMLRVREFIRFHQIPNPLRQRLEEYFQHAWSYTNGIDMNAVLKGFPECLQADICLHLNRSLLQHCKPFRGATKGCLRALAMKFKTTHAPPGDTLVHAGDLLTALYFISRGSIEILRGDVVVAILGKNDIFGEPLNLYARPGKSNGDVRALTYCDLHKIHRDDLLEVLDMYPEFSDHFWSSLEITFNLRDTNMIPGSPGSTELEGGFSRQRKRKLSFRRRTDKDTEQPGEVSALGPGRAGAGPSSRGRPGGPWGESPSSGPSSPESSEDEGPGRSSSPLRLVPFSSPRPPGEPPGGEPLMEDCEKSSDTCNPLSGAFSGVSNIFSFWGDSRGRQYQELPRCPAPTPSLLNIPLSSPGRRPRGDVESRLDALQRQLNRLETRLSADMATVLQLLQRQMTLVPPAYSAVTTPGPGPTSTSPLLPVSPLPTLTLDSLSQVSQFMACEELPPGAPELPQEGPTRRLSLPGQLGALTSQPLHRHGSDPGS
Sequence of Cytochrome P450 2C9 (Homo sapiens) (P11712 whole entry, looked up): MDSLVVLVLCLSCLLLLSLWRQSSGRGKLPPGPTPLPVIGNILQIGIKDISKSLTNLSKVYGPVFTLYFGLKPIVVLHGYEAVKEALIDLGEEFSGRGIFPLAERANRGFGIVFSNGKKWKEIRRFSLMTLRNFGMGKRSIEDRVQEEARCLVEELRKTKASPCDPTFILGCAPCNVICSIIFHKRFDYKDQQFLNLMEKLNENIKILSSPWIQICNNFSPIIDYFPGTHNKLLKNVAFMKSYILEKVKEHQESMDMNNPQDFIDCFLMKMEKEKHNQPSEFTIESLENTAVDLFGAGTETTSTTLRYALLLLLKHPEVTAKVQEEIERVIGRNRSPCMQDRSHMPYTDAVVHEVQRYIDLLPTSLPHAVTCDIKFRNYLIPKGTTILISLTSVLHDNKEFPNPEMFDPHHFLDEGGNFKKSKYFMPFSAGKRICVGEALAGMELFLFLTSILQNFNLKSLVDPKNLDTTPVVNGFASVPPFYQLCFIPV

Row | Structure (SMILES) | Potency [1] | Potency [2] | Potency [3] | Potency [4] | Potency [5] | Potency [6] | Potency [7]
1 | N#Cc1ccccc1Cl | inactive | inactive | inactive | inactive | inactive | inactive | –
2 | O=[N+]([O-])c1cc([N+](=O)[O-])c2ccccc2c1 | – | – | inactive | – | inactive | inactive | inactive
3 | CC(C)(C)C(O)C(Oc1ccc(-c2ccccc2)cc1)n1cncn1 (stereo unspecified) | – | – | 10 µM (active) | – | inactive | 0.448 µM (active) | inactive
4 | C=CC(=O)OCCCCOC(=O)C=C | – | – | – | 35.6 µM (active) | inactive | inactive | inactive
5 | O=C(O)c1cc[c]([Hg][Cl])cc1 | 12.6 µM (active) | 7.1 µM (active) | 4.48 µM (active) | 17.8 µM (active) | inactive | 8.94 µM (active) | –
6 | CCCN(CCC)c1c([N+](=O)[O-])cc(S(N)(=O)=O)cc1[N+](=O)[O-] | 62.7 µM (active) | 37.9 µM (active) | 5.12 µM (active) | 51.2 µM (active) | – | – | –
7 | O=S(=O)(c1ccc(Cl)cc1)c1ccc(Cl)cc1 | – | 0.161 µM (active) | – | 34 µM (active) | 47.7 µM (active) | – | inactive
8 | COc1cccc2c1C(=O)c1c(O)c3c(c(O)c1C2=O)C[C@@](O)(C(=O)CO)CC3OC1CC(N2CCOC(OC)C2)C(O)C(C)O1 (stereo partly specified) | – | – | 4.36 µM (active) | inactive | inactive | – | inactive
9 | CCCCOP(=O)(CCCC)OCCCC | inactive | 11.2 µM (active) | 31.7 µM (active) | 31.7 µM (active) | inactive | – | –
10 | Nc1c(Oc2ccccc2)cc(O)c2c1C(=O)c1ccccc1C2=O | – | – | 17.4 µM (active) | 1.23 µM (active) | – | inactive | inactive
11 | CCc1cc(C)cc(CC)c1-c1c(OC(=O)C(C)(C)C)n2n(c1=O)CCOCC2 | – | – | inactive | inactive | inactive | 8.94 µM (active) | inactive
12 | Oc1ccc(C2(c3ccc(O)cc3)CCCCC2)cc1 | – | 37.8 µM (active) | 33.7 µM (active) | – | – | 23.9 µM (active) | inactive
13 | C[C@]12Cc3nonc3C[C@@H]1CC[C@@H]1[C@@H]2CC[C@@]2(C)[C@H]1CC[C@]2(C)O | inactive | 17.4 µM (active) | 24.5 µM (active) | inactive | inactive | – | –
14 | Oc1ccc2ccc3cccc4ccc1c2c34 | inactive | 20 µM (active) | 35.6 µM (active) | 0.894 µM (active) | inactive | 31.7 µM (active) | –
15 | O=c1oc2ccccc2c(O)c1Cc1c(O)c2ccccc2oc1=O | – | inactive | – | 24.5 µM (active) | inactive | inactive | inactive
16 | CCCCCCCCCCCCCCCC[N+](C)(C)C | 862 nM (active) and 1.42 µM (active) and 1.38 µM (active) | 79.6 µM (active) and inactive | inactive | inactive and 79.6 µM (active) | 16.8 µM (active) and 21.9 µM (active) and 16.9 µM (active) | inactive | –
17 | N#CCCO | inactive | inactive | inactive | inactive | – | inactive | –
